Source: PubChem BioAssay
A selection: hits, their analogues and other compounds. The true share with any hit is near 19%.
Lassa entry inh = Lassa virus entry inhibition; 300,000 compounds, 1.2% hits; Lassa virus pseudotype entry inhibition, cell reporter; Potency, µM (series often up to 37.9 µM), for the others: at the highest dose activity change, negative = inhibition, actives largely listed as inhibitors; calls by dose curve; tested in HEK293 cells; further: potency means the concentration at half of the fitted maximal effect; on the % scale 0 is the no-effect control and ±100 the full control effect; nearly all actives have a fitted effect of over 50% in size
Shiga toxin inh = inhibitors of Shiga toxin in Vero cells. Vero cells, Shiga toxin protein synthesis inhibition reporter. inhibition, % at 38.7 µM. 290,000 compounds, 9.2% hits; in the data active means inhibition mostly above about 28%, no sharp cut-off; inactive means mostly below about 43%; further: 0% is about no effect
Pf growth 48h = inhibits P. falciparum growth in the first generation, 48 h; P. falciparum luciferase growth in erythrocytes, 48 h; AID 504832; 310,000 compounds, 5.9% hits; Potency, µM (series often up to 28.7 µM), for inactives: at the top dose activity change, negative = inhibition, actives largely listed as inhibitors; further: potency means the concentration at half of the fitted maximal effect; on the % scale 0 is the no-effect control and ±100 the full control effect
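Cell-based growth assay: transgenic P. falciparum expressing firefly luciferase, cultured in red cells within RPMI 1640 containing 0.5% w/v Albumax, 24 mM bicarbonate and gentamycin. A drop in luciferase activity indicates inhibition.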
Pf growth 96h = inhibits malaria parasite growth, 96 h. Potency, µM (doses to about 28.7 µM), for the others: at the top dose activity change, negative = inhibition, most hits filed as inhibitors. P. falciparum luciferase reporter growth, 96 h. 320,000 compounds, 6.9% hits; further: potency means the concentration at half of the fitted maximal effect; on the % scale 0 is the no-effect control and ±100 the full control effect
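Plates of compound plus infected erythrocytes (2% hematocrit, 0.05% parasitemia final) incubate 96 hours, 37 C, 5% CO2. Detection reagent added; reduced luminescence from the parasites' luciferase reporter flags inhibition.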
CHX counter = counter-screen for Shiga toxin inhibitors: cycloheximide protein synthesis inhibition; 300,000 compounds, 12% hits; cell reporter, cycloheximide protein synthesis inhibition counterscreen; max response, %; AID 2314; in the data active means max response mostly above about 13%, no sharp cut-off; inactive means mostly below about 14%; further: read at 38.3 µM for the half of the compounds with a filed dose; 0% is about no effect
Marburg entry inh = inhibitors of Marburg virus binding or cell entry; AID 540276; 300,000 compounds, 1.8% hits; Marburg virus pseudotyped entry inhibition, cell reporter; Potency, µM (titrated, usually from 37.8 µM), inactives show top-dose activity change, negative = inhibition, actives largely listed as inhibitors; calls by dose curve; tested in HEK293 cells; further: potency means the concentration at half of the fitted maximal effect; on the % scale 0 is the no-effect control and ±100 the full control effect
The depositor's hits bear a star; i = inactive; ? = inconclusive; . = not tested or not shown; ! = not confirmed by another sample; [ ] = dose if it differs, or a comment. Unless noted, the call rests on the fitted dose curve; in most records, active means well fitted inhibition curve with a large enough effect; inconclusive means small, poorly fitted or top-dose-only effect, or another doubt; inactive means no such curve, though single readings can be large or run the other way.

SMILES	Lassa entry inh	Shiga toxin inh	Pf growth 48h	Pf growth 96h	CHX counter	Marburg entry inh
CN(C)CCCNC(=O)c1ccc(/C=N/O)nc1	2%[46.1 µM]	71	-24%	i	36*	4%
Nn1c(COc2ccccc2)nnc1SCc1cc(=O)[nH]c2ccccc12	2%	-1	0%	139%	-1	-1%
O=C(CCl)Oc1ccc2occ(C(=O)c3cccs3)c2c1	18%	50	.	121%	39*	8%
CCn1c(=O)cc(OCC(=O)N2CCN(c3cccc(C)c3C)CC2)c2ccccc21	?	.	.	.	.	24%[46.1 µM]
Cc1ccc(-c2noc(CCCc3ccccc3)n2)cc1	19%	62*	17%	.	31*	5%
Cc1cc(C)cc(Nc2ccc(C(=O)O)cc2N)c1	30%	48*	51%	14%	52*	12%
CCOC(=O)N/N=C/c1cn(CCCOc2ccc(C)cc2)c2ccccc12	?	42*	33%	-27%	64*	7.1µM*
CCC(CC)NC(=O)/C=C/c1ccccc1Cl	?	69*	44%	-16%	35*	?
Cc1ccc(C(C)NC(=O)C23CC4CC(CC(C4)C2)C3)cc1 (centres undefined)	?	-5	-33%[1.15 µM]	0.59µM*	-3	-23%[46.1 µM]
Cc1cc2cc(CCNC(=O)CC(C)C)c(=O)[nH]c2cc1C	.	5	1%	16%	-3	.
Cc1cc2nc3c(nc2cc1C)C1(C(=O)N(C)C)CCC3(C)C1(C)C (centres undefined)	?	-18	?	.	1	6%
O=C(O)Cn1cc(/C=C2\C(=O)NC(=O)N(c3ccc(Cl)cc3)C2=O)c2ccccc21	.	-5	?	23%	-3	.
C/C(=N\NC(=O)C1CCCN(S(=O)(=O)c2ccccc2)C1)c1ccccn1 (centres undefined)	?	13	2.3µM*	49%	5	?
O=C(c1ccncc1)N(c1ccc2oc3c(c2c1)CCCC3)S(=O)(=O)c1cccc([N+](=O)[O-])c1	?	-10	11%	33%	-3	-6%
COc1ccc2c(c1OC)C(=O)O[C@H]2[C@H]1c2cc3c(cc2CCN1C)OCO3	.	.	.	.	.	22%
O=C(Nc1cccc(F)c1)Nc1ccc(Cl)cn1	.	38*	63%	-20%	24*	.
Cn1c(SCc2ccccc2)nc2ccsc2c1=O	?	20	?	-170%	17	?
S=C(NCCc1ccccc1)Nc1ccc(Cl)cc1Cl	-12%	61*	-5%	41%	34*	4%
CC(=O)c1ccc(NS(=O)(=O)c2ccc3c(c2)NC(=O)CCS3)cc1	14%[46.1 µM]	.	.	.	.	.
CCC(=O)Nc1cccc(C(=O)c2ccc(C)c(C)c2)c1	?	16	3%	?	8	?
CC(C)c1ccc(CNc2nc(-c3ccco3)nn2S(=O)(=O)c2ccccc2)cc1	18%[46.1 µM]	.	.	.	.	?
O=C(c1cccs1)c1coc2ccc(O)cc12	0%	81*	.	1%	75*	?
CN(C)CCNc1cc(-c2ccncc2)nc2ccccc12	-12%[46.1 µM]	9	12µM*	3.3µM*	-2	6.3µM*
O=C(Nc1ccc(C(F)(F)F)cn1)Nc1cccs1	?	35*	35%	51%	26*	21%
Cc1nc2sccn2c(=O)c1S(=O)(=O)N1CCN(c2ccccc2)CC1	.	-3	-8%	14%	-3	.
CC(NC(=O)C1CCN(S(=O)(=O)c2cc([N+](=O)[O-])ccc2Cl)CC1)c1ccccc1 (centres undefined)	-20%[46.1 µM]	-8	-14%	-8%	-2	?
S=C1NCCc2ccccc2C1c1ccccc1 (centres undefined)	?	7	8.3µM*	?	-3	10%[46.1 µM]
